Experimental data taken from PubChem BioAssay.

Target: PEG-3 (UniProt Q6IN02)
Assay: Peg3 promoter luciferase inhibitors, potency, dose response, cell-based, HeLa, CREF/GAPDH counter-screen panel (AID 624167)
Details: CREF/GAPDH counter-screens; HeLa PEG-Prom luciferase reporter, overnight, run 1, dose range 1, at 100 µM (top of the series) unless noted

Chain of PEG-3 (Q6IN02 whole entry, looked up): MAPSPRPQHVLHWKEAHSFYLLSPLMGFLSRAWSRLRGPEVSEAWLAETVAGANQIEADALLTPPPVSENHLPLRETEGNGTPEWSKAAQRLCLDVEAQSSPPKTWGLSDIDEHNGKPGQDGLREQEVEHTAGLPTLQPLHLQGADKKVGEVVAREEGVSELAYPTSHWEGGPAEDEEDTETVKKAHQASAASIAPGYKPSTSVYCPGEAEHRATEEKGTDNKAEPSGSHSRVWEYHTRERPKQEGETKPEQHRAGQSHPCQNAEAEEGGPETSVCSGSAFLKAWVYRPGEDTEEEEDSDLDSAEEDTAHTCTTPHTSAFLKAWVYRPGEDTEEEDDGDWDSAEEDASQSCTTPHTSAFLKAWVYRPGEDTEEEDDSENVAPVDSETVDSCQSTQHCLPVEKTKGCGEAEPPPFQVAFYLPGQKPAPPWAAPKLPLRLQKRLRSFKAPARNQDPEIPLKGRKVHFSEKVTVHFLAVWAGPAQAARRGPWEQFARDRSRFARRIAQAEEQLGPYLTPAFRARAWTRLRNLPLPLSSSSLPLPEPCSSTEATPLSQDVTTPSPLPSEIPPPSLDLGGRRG

SMILES	inhibition [%]
CCOC(=O)c1cccc(Nc2nc(-c3cccnc3)nc3ccccc23)c1	98.9
CC(NC(=O)c1ccc([N+](=O)[O-])o1)C12CC3CC(CC(C3)C1)C2 (stereo not drawn)	99.4
Nc1c(C(=O)Nc2cccc(C(=O)O)c2)sc2nc3c(cc12)CCCC3	92.6
COC(=O)c1ccc(CNC(=O)Cn2cnc3c(NCc4ccccc4)ncnc32)cc1	97.3
CC(C)(C)c1ccc(CN2N=Nc3ccccc3S2(=O)=O)cc1	98.8
Cc1nc(N2CCN(c3ccccc3O)CC2)c2c(-c3ccccc3)csc2n1	94.8
O=S(=O)(c1cccc(F)c1)N1CCN(c2nc(-c3cccnc3)nc3ccccc23)CC1	26.5
O=C(Nc1ccc(-c2cn3ccsc3n2)cc1)c1ccc(F)c(S(=O)(=O)N2CCOCC2)c1	0.918
Cc1ccc(-c2nc(C(Cl)Cl)c3ccccc3n2)cc1	96.2
Cc1ccc2sc(N(CCCN(C)C)C(=O)c3ccc(S(=O)(=O)N(C)C4CCCCC4)cc3)nc2c1C	102
CC(C)CN(C(=O)COC(=O)/C=C/c1ccc(Cl)c(Cl)c1)c1c(N)n(Cc2ccccc2)c(=O)[nH]c1=O	-7.53
CC(=O)Nc1ccc(S(=O)(=O)N(Cc2ccco2)Cc2cc3ccccc3[nH]c2=O)cc1	91.7
Cc1cc(Sc2ncnc(N)c2[N+](=O)[O-])ncn1	102
Cc1cc(-n2c(SCC(=O)Nc3ccc(F)c(F)c3)nc3n[nH]c(C)c3c2=N)ccc1Cl	100
CCCCCCSc1cc(-c2nc3ccc(C)cn3c2NCCCC)ccc1OC	98.7
OCCNCc1cc(Br)ccc1OCc1ccc(Cl)cc1Cl	101
Cc1cc(Cl)n2ncc(-c3ccccc3)c2n1	102
O=C1/C(=C/c2ccccc2Cl)SC(=S)N1CCCC(=O)N(CCO)c1ccccc1	99.7
CCCCCCCCNCCS(=O)(=O)NCc1ccc(OC)cc1	98.9
COC(=O)c1ccc(Nc2cc(C)nc3ccc(C)cc23)cc1	98.7

SMILES	inhibition [%]
CN(CCOc1ccc(Cl)cc1)C(=O)c1cc(-c2ccco2)nc2ccccc12	99.6
CCC1(c2ccccc2)NC(=O)N(CC(=O)Nc2cc(S(=O)(=O)N3CCCCCC3)ccc2OC)C1=O (stereo not drawn)	65.1
CCOc1ccc2[nH]c3c(NCCc4ccc(OC)c(OC)c4)ncnc3c2c1	99
C/C(=N\N=C(N)N)c1ccc(Cl)c(Cl)c1	102
CNCC[C@@H](Oc1ccc(C(F)(F)F)cc1)c1ccccc1	98.7
CCOC(=O)c1c(NC(=O)CSc2nnnn2-c2ccccc2OCC)sc2c1CC(C)(C)NC2(C)C	98.8
COc1cc(-c2cc(C(=O)N(C)Cc3ccccc3)c3ccccc3n2)cc(OC)c1OC	79.4
CCCOc1ccc(NC(=O)CC2C(=O)N(CC)C(=S)N2CCCN2CCN(Cc3ccccc3)CC2)cc1 (stereo not drawn)	98.9
COc1cccc(Nc2nc(C(N)C3CCCCC3)cs2)n1 (stereo not drawn)	98.9
COc1ccc(-c2cc(-c3ccc(F)cc3)nc(N3CCN(C)CC3)n2)cc1	25.8
c1ccc(C[C@H]2CNCCN2CCCCC2CCCCC2)cc1	102
COc1cc(N=Nc2c(O)c3ccccc3[nH]c2=O)c(OC)cc1N=Nc1ccccc1	-11.2
CC(=O)NC(c1ccccc1)c1cc(Cl)c2cccnc2c1O (stereo not drawn)	96.6
CCC(=O)NC(c1cccs1)c1cc([N+](=O)[O-])c2cccnc2c1O (stereo not drawn)	100
Cc1ccc(C)c(CN2CCC(CNC(=O)Nc3ccc(F)c(Cl)c3)CC2)c1	102
COc1ccccc1NC(=S)NC1CCCCCCCCCCC1	48.3
COc1cccc(Nc2nc(C(N)Cc3ccccc3)cs2)n1 (stereo not drawn)	97.8
O=C1N[C@@H](c2ccccc2)COC(=O)[C@@H](Cc2ccc(F)cc2)CC/C=C/C[C@H]1CC(=O)N(CCO)Cc1ccccc1	95.6
COc1cc(/C=C/[N+](=O)[O-])ccc1OC(=O)/C=C/c1ccc(F)cc1	-70.5

Target: PEG-3 (UniProt Q6IN02)
Assay: as above
Details: CREF/GAPDH counter-screens; HeLa PEG-Prom luciferase reporter, overnight, run 2, dose range 1, at 100 µM (top of the series) unless noted

SMILES	inhibition
CCOC(=O)c1cccc(Nc2nc(-c3cccnc3)nc3ccccc23)c1	101%
CC(NC(=O)c1ccc([N+](=O)[O-])o1)C12CC3CC(CC(C3)C1)C2 (stereo not drawn)	98.5%
Nc1c(C(=O)Nc2cccc(C(=O)O)c2)sc2nc3c(cc12)CCCC3	77.5%
COC(=O)c1ccc(CNC(=O)Cn2cnc3c(NCc4ccccc4)ncnc32)cc1	74.3%
CC(C)(C)c1ccc(CN2N=Nc3ccccc3S2(=O)=O)cc1	100%
Cc1nc(N2CCN(c3ccccc3O)CC2)c2c(-c3ccccc3)csc2n1	94%
O=S(=O)(c1cccc(F)c1)N1CCN(c2nc(-c3cccnc3)nc3ccccc23)CC1	46.2%
O=C(Nc1ccc(-c2cn3ccsc3n2)cc1)c1ccc(F)c(S(=O)(=O)N2CCOCC2)c1	-62.2%
Cc1ccc(-c2nc(C(Cl)Cl)c3ccccc3n2)cc1	97.4%
Cc1ccc2sc(N(CCCN(C)C)C(=O)c3ccc(S(=O)(=O)N(C)C4CCCCC4)cc3)nc2c1C	102%
CC(C)CN(C(=O)COC(=O)/C=C/c1ccc(Cl)c(Cl)c1)c1c(N)n(Cc2ccccc2)c(=O)[nH]c1=O	-24.4%
CC(=O)Nc1ccc(S(=O)(=O)N(Cc2ccco2)Cc2cc3ccccc3[nH]c2=O)cc1	71.7%
Cc1cc(Sc2ncnc(N)c2[N+](=O)[O-])ncn1	102%
Cc1cc(-n2c(SCC(=O)Nc3ccc(F)c(F)c3)nc3n[nH]c(C)c3c2=N)ccc1Cl	95.3%
CCCCCCSc1cc(-c2nc3ccc(C)cn3c2NCCCC)ccc1OC	101%
OCCNCc1cc(Br)ccc1OCc1ccc(Cl)cc1Cl	101%
Cc1cc(Cl)n2ncc(-c3ccccc3)c2n1	102%
O=C1/C(=C/c2ccccc2Cl)SC(=S)N1CCCC(=O)N(CCO)c1ccccc1	102%
CCCCCCCCNCCS(=O)(=O)NCc1ccc(OC)cc1	95.7%
COC(=O)c1ccc(Nc2cc(C)nc3ccc(C)cc23)cc1	100%

SMILES	inhibition
CN(CCOc1ccc(Cl)cc1)C(=O)c1cc(-c2ccco2)nc2ccccc12	96.2%
CCC1(c2ccccc2)NC(=O)N(CC(=O)Nc2cc(S(=O)(=O)N3CCCCCC3)ccc2OC)C1=O (stereo not drawn)	61%
CCOc1ccc2[nH]c3c(NCCc4ccc(OC)c(OC)c4)ncnc3c2c1	100%
C/C(=N\N=C(N)N)c1ccc(Cl)c(Cl)c1	101%
CNCC[C@@H](Oc1ccc(C(F)(F)F)cc1)c1ccccc1	100%
CCOC(=O)c1c(NC(=O)CSc2nnnn2-c2ccccc2OCC)sc2c1CC(C)(C)NC2(C)C	102%
COc1cc(-c2cc(C(=O)N(C)Cc3ccccc3)c3ccccc3n2)cc(OC)c1OC	94.8%
CCCOc1ccc(NC(=O)CC2C(=O)N(CC)C(=S)N2CCCN2CCN(Cc3ccccc3)CC2)cc1 (stereo not drawn)	101%
COc1cccc(Nc2nc(C(N)C3CCCCC3)cs2)n1 (stereo not drawn)	102%
COc1ccc(-c2cc(-c3ccc(F)cc3)nc(N3CCN(C)CC3)n2)cc1	101%
c1ccc(C[C@H]2CNCCN2CCCCC2CCCCC2)cc1	101%
COc1cc(N=Nc2c(O)c3ccccc3[nH]c2=O)c(OC)cc1N=Nc1ccccc1	-33.1%
CC(=O)NC(c1ccccc1)c1cc(Cl)c2cccnc2c1O (stereo not drawn)	99.7%
CCC(=O)NC(c1cccs1)c1cc([N+](=O)[O-])c2cccnc2c1O (stereo not drawn)	101%
Cc1ccc(C)c(CN2CCC(CNC(=O)Nc3ccc(F)c(Cl)c3)CC2)c1	101%
COc1ccccc1NC(=S)NC1CCCCCCCCCCC1	102% [run 2, dose range 1, at 50 µM]
COc1cccc(Nc2nc(C(N)Cc3ccccc3)cs2)n1 (stereo not drawn)	99.1%
O=C1N[C@@H](c2ccccc2)COC(=O)[C@@H](Cc2ccc(F)cc2)CC/C=C/C[C@H]1CC(=O)N(CCO)Cc1ccccc1	97.4%
COc1cc(/C=C/[N+](=O)[O-])ccc1OC(=O)/C=C/c1ccc(F)cc1	-151%
